Calls of active or inactive are those of the source. Rule for the calls: active = hit-call score of the fitted dose curve at least 0.9, where 1 is the maximum; inactive = score below 0.9.
read-out: Intercellular Adhesion Molecule 1 (ICAM1), ICAM1 (gene 3383); assay: LTEA_HepaRG_ICAM1: Life Technologies and Expression Analysis (LTEA) Assay for Intercellular Adhesion Molecule 1 (ICAM1) using HepaRG (AID 2283507); conditions: mRNA level, 48 h; actives raise or lower the signal
Description: LTEA_HepaRG is a cell based, multiplexed-readout assay that uses HepaRG, a human liver cell line, with measurements taken at 48 hours after chemical dosing on a 96-well plate.LTEA_HepaRG_ICAM1 is one of 102 assay component(s) measured in the LTEA HepaRG cell culture assay. It is a marker of Fibrosis.Data from the assay component LTEA_HepaRG_ICAM1 was analyzed into 1 endpoint. This assay endpoint, LTEA_HepaRG_ICAM1, was analyzed with bidirectional fitting relative to DMSO as the negative control and baseline of activity. Using a type of inducible reporter, measures of mRNA induction for gain or loss-of-signal activity can be used to understand regulation of transcription factor activity. To generalize the intended target to other relatable targets, this assay endpoint is annotated to the cell adhesion molecules intended target family, where the subfamily is Immunoglobulin CAM.
A total of 1060 chemcials from the ToxCast library were tested in eight-point concentration-response experiments. Cell culture and cytotoxicity assays were conducted at Thermo Fisher Scientific's Custom Services facility (Madison, WI). A single lot of human HepaRG cells (Thermo Fisher Scientific, Frederick, MD) was used for the cell culture experiments. 96-well format collagen type I coated plates of human HepaRG cells were prepared using established methods. Briefly, cryopreserved HepaRG cells were thawed, plated at a density of approximately 100,000 cells/well in HepaRG Thaw, Plate, and General Purpose media (HPRG770, Thermo Fisher Scientific), and incubated for 48 hours. 0.5% DMSO was selected as vehicle control to balance the requisite need of DMSO in HepaRG cultures to maintain differentiation (for example, baseline metabolism, proportions of hepatocytes vs. cholangiocytes), while enabling further hepatic receptor pathway activation (for example, PXR and CAR) in response to chemical exposure. 48 hours after plating, the culture medium was replaced with HepaRG Serum-Free Incudtion Media. Cells were exposed to each test chemical in duplicate and maintained in CO2 incubators for another 48 hours. Chemical plates were thawed to room temperature and 200x concentrations of treatment groups were prepared. 8-point conentration-reponse curves were made with the highest exposure at 100 uM, followed by half-log dilutions, all in 0.5% DMSO. Each test plate contained variouse controls, induction positive controls (1mM phenobarbital), cytotoxicity positive controls ([…] aflatoxin B1), vehicle controls (0.5% DMSO), and total lysis controls (0.5% DMSO). Cell morphology images were taken using an Essen IncuCyte FLR automated microscope, with six 96-well plates imaged in about 24 minutes. Images were captured and exported and JPEG files. Spent culture media was transfered to black-well plates for the LDH assay, and remaining media was sorted at -80 C for later use. Cells were treated with RLT buffer and frozen until shipped for gene expression analysis. Total RNA was isolated from the cell suspension in 75 uL of Buffer RLT (Qiagen, Germantown, MD 20874) by Quintiles/Expression Analysis (Durham, NC) using a custom isolation procedure. Total RNA from each plate well was transferred to a preamplification plate. Fluidigm's 96.96 Dynamic ArrayTM (Fluidigm, Amsterdam, the Netherlands) technology was used for gene expression analyses by quantitative reverse transcription polymerase chain reaction (qRT-PCR, performed by Quintiles/Expression Analysis, Durham, NC)89. Standard TaqManTM Assays (Applied Biosystems/ThermoFisher Scientific, Foster City, CA) were used to assess the expression of 93 genes selected based on their selectivity and sensitivity to important hepatic receptors known to be modulated by environmental chemicals; importance in human hepatocyte functionality; and hepatotoxicity. […]

| Compound | outcome | AC50 |
| --- | --- | --- |
| CCOC(=O)C(C)OC(=O)c1cc(Oc2ccc(C(F)(F)F)cc2Cl)ccc1[N+](=O)[O-] (stereo not given) | inactive |  |
| CC(C)Nc1nc(Cl)nc(NC(C)C)n1 | inactive |  |
| Clc1cccc(C(Cl)(Cl)Cl)n1 | inactive |  |
| CCNC(=O)NC(=O)C(C#N)=NOC | inactive |  |
| CCCCC(C#N)(Cn1cncn1)c1ccc(Cl)cc1 (stereo not given) | inactive |  |
| Cc1cc(C)nc(Nc2ccccc2)n1 | inactive |  |
| Nc1c(Cl)c(Cl)nc(C(=O)O)c1Cl | inactive |  |
| CC(C)Oc1cccc(NC(=O)c2ccccc2C(F)(F)F)c1 | inactive |  |
| COP(=S)(OC)SCn1nnc2ccccc2c1=O | inactive |  |
| CS(=O)(=O)c1ccc(C(=O)C2C(=O)CCCC2=O)c([N+](=O)[O-])c1 | inactive |  |
| CN=C=S | inactive |  |
| CCOP(=S)(OCC)Oc1nc(Cl)n(C(C)C)n1 | inactive |  |
| COC(=O)N(C(=O)N1CO[C@@]2(C(=O)OC)Cc3cc(Cl)ccc3C2=N1)c1ccc(OC(F)(F)F)cc1 | inactive |  |
| COC(=O)NS(=O)(=O)c1ccc(N)cc1 | inactive |  |
| Cn1c(-c2ccccc2)cc(-c2ccccc2)[n+]1C | inactive |  |
| CC(C)N1C(=O)N(c2ccccc2)CSC1=NC(C)(C)C |  | 74.6 µM (active) |
| CC1(C)CCC(=Cc2ccc(Cl)cc2)C1(O)Cn1cncn1 (stereo not given) | inactive |  |
| COCC(C)N(C(=O)CCl)c1c(C)csc1C (stereo not given) | inactive |  |
| CNC(=O)Oc1cccc2ccccc12 | inactive |  |
| CCOc1nc(C(Cl)(Cl)Cl)ns1 |  | 1.38 µM (active) |

| Compound | outcome | AC50 |
| --- | --- | --- |
| CN/C(=N\[N+](=O)[O-])NCc1cnc(Cl)s1 | inactive |  |
| COCc1cnc(C2=NC(C)(C(C)C)C(=O)N2)c(C(=O)O)c1 (stereo not given) | inactive |  |
| COC(=O)c1c(C(F)F)nc(C(F)(F)F)c(C2=NCCS2)c1CC(C)C | inactive |  |
| CCSC(=O)N1CCCCCC1 | inactive |  |
| COC(=O)NC(=S)Nc1ccccc1NC(=S)NC(=O)OC | inactive |  |
| CCOc1cc(C(C)(C)C)ccc1C1COC(c2c(F)cccc2F)=N1 (stereo not given) | inactive |  |
| O=c1n(Cl)c(=O)n(Cl)c(=O)n1Cl | inactive |  |
| Cc1cnc(C2=NC(C)(C(C)C)C(=O)N2)c(C(=O)O)c1 (stereo not given) | inactive |  |
| C=CCOC(=O)C(C)(C)OC(=O)c1cc(-n2c(=O)cc(C(F)(F)F)n(C)c2=O)ccc1Cl | inactive |  |
| CO/N=C(/C1=NOCCO1)c1ccccc1Oc1ncnc(Oc2ccccc2Cl)c1F |  | 29.4 µM (active) |
| COP(=O)(OC)O/C(C)=C/C(=O)N(C)C | inactive |  |
| CCN(CC)c1nc(C)cc(OP(=S)(OC)OC)n1 | inactive |  |
| O=C(O)c1c(Cl)ccc2cc(Cl)cnc12 | inactive |  |
| CCCC(=NOCC)C1=C(O)CC(CC(C)SCC)CC1=O (stereo not given) | inactive |  |
| OC(c1ccc(Cl)cc1)(c1ccc(Cl)cc1)C(Cl)(Cl)Cl |  | 77.6 µM (active) |
| CC1(C)C(C=C(Cl)Cl)C1C(=O)OC(C#N)c1cccc(Oc2ccccc2)c1 (stereo not given) | inactive |  |
| N#Cc1c(Cl)cccc1Cl | inactive |  |
| Nc1cnn(-c2ccccc2)c(=O)c1Cl | inactive |  |
| COc1cc(Cl)c(OC)cc1Cl | inactive |  |
| O=C1C2CC=CCC2C(=O)N1SC(Cl)(Cl)Cl (stereo not given) | inactive |  |

Reference: PubChem BioAssay (EPA / NIEHS)
